In the OligoGym collection:
Also: reference of the scale not given here.

These sequences were tested against LIG4 (assay: pooled miR-30 sensor sort-seq; sequence = guide strand). Settings: shRNA.
TAGCTTTTTATTATTAACCATC showed a sensor-assay potency score (higher = more potent) of -1.43.
For TTTATATACATCTCCATCTTTG, the sensor-assay potency score (higher = more potent) was -1.01.
Sequence TTTTAGATCATTAAGTCTCATA has a sensor-assay potency score (higher = more potent) of -0.76.
Work on TTTATTGTTACATTTGGCCTTA yielded a sensor-assay potency score (higher = more potent) of 0.231.
Sequence TAGTTTGCTGACTAACACCAAG has a sensor-assay potency score (higher = more potent) of -1.17.
With TTTCTGTAAACATCTTGGCTTC the sensor-assay potency score (higher = more potent) was -0.577.
TTGCTGACTAACACCAAGCTTT gave a sensor-assay potency score (higher = more potent) of -0.307.
For TAAAAGGTCGTTTACTTGCTGT, the sensor-assay potency score (higher = more potent) was -0.0412.
TTCCTTTCTGTAAACATCTTGG gave a sensor-assay potency score (higher = more potent) of -0.486.
Sequence TAGTCCACTGACATACTCTGGT has a sensor-assay potency score (higher = more potent) of 0.198.
With TAACACAAAACTCTACATCTTC the sensor-assay potency score (higher = more potent) was 0.104.
With TTCTTCAGGAGTCTGCTCGTTA the sensor-assay potency score (higher = more potent) was 0.109.

Each sequence was assayed against LILRA4 in the same assay as above. Settings: shRNA.
TTTGGGTAGGTTTTCTGCCTGC was tested, and the sensor-assay potency score (higher = more potent) was -0.143.
With AATCTGACTTCTTTTGTGCTGG the sensor-assay potency score (higher = more potent) was 0.00913.
In the case of TCCTCAATCAGAGTGAACCTGC, the sensor-assay potency score (higher = more potent) is reported as -0.933.
For TTCTCTCCTGAGGTCACCGTGG, the sensor-assay potency score (higher = more potent) was -1.07.
TAGCCGTAGCATCTGAATGTAC showed a sensor-assay potency score (higher = more potent) of -0.777.
Work on TAGCATCTGAATGTACCCCTGT yielded a sensor-assay potency score (higher = more potent) of 0.139.
Sequence TAATGGAGGAAGCATCTTCTAC has a sensor-assay potency score (higher = more potent) of -1.03.
Sequence TTTTCATAGCCGTAGCATCTGA has a sensor-assay potency score (higher = more potent) of -1.2.
With TTGATCTCAGACGCAACGGGGG the sensor-assay potency score (higher = more potent) was -1.08.
TCCTTGTACAGAGTGTATCTGA was tested, and the sensor-assay potency score (higher = more potent) was -0.799.
TAGGTTTTCTGCCTGCACCCGG showed a sensor-assay potency score (higher = more potent) of -0.532.
TTGTGTGCGCCGTAGCATCTGT was tested, and the sensor-assay potency score (higher = more potent) was -0.739.

The sequences below were run against LILRB3 in the same assay as above. Settings: shRNA.
Sequence TTAGTCATCTTTGAGTCAGGTG has a sensor-assay potency score (higher = more potent) of -0.0536.
TGACTGTCCAGCTCCACCCTGT gave a sensor-assay potency score (higher = more potent) of -0.563.
TATGCAGTCGGTACTCCTGGGC showed a sensor-assay potency score (higher = more potent) of -0.223.
With TTCCGTCTAAGGGTCAAGCTGT the sensor-assay potency score (higher = more potent) was -0.222.
Sequence TTATGCAGTCGGTACTCCTGGG has a sensor-assay potency score (higher = more potent) of -0.343.
In the case of TGCTGTGACGCTGACGTCGGAG, the sensor-assay potency score (higher = more potent) is reported as -0.552.
In the case of TTGTTGAGAAGTCTGTTGCTTT, the sensor-assay potency score (higher = more potent) is reported as -0.0209.
TTGATTGTTGAGAAGTCTGTTG was tested, and the sensor-assay potency score (higher = more potent) was -0.405.
TTGTGTGCACCGTAGCACCTGT showed a sensor-assay potency score (higher = more potent) of -0.532.
In the case of TATTAGTCATCTTTGAGTCAGG, the sensor-assay potency score (higher = more potent) is reported as -0.452.
In the case of TTTATGCAGTCGGTACTCCTGG, the sensor-assay potency score (higher = more potent) is reported as -0.617.
In the case of TTTCTCTGGTCAGATGTCCTGT, the sensor-assay potency score (higher = more potent) is reported as -0.223.

Each sequence was assayed against LIMK2 in the same assay as above. Settings: shRNA.
In the case of ATCTGCTGTGAATAGCTGCTGG, the sensor-assay potency score (higher = more potent) is reported as -0.683.
TACTTGATGGTGACCTTCCCTT was tested, and the sensor-assay potency score (higher = more potent) was -0.173.
Sequence TACAGCACACCAATGAACTTGA has a sensor-assay potency score (higher = more potent) of -0.145.
Work on TTCACTTGCACAGTGGTGGCGT yielded a sensor-assay potency score (higher = more potent) of 0.835.
